Survival data for 87 molecules are collected here from PubChem BioAssay AID463173 (ICCB-Longwood Screening Facility, Harvard Medical School, 2010).

About 4,300 (8.3%) of roughly 52,000 compounds were called active. Only a selection was taken, and actives are over-represented in it overall. Unmarked numbers belong to inactive results. Rule as the data show it: active = survival mostly below about 52% (no sharp cut-off); inactive = mostly above about 56%.

The test system of the experiment is DeltatarO mutant. The experiment can be described thus: S. aureus survival, RN4220 and DeltatarO strains – OD600, teichoic acid synthesis inhibitors, primary screen (AID 463173). The settings on record: S. aureus RN4220 wild type/DeltatarO growth, OD600, 18 h, stronger effect = lower value, screened at 18.75 µg/mL (by protocol).
With `N#CCNC(=O)c1cccc(I)c1`, the survival is 89%.
In the case of `CCCNC(=O)N1c2ccc(F)cc2CCC1C` (configuration not stated) it was 87%; in that of `Cc1cc(F)ccc1NC(=O)c1c(C)oc2c1C1=NCCN1C=N2`, 102%; in that of `Cc1cccc(N2CCN(S(=O)(=O)c3ccc4c(c3)CC(=O)N4C)CC2)c1C`, 129%.
In the case of `Cc1cccc(OCc2ccc(-c3nc(C#N)c(N4CCC(C(N)=O)CC4)o3)o2)c1` it was 80%; in that of `CCC(Cn1nnc2ccccc2c1=O)NC(=O)Nc1cc(C)cc(C)c1` (configuration not stated), 41% (active).
In the case of `O=C(Cn1nc2c(cc1=O)CCCC2)Nc1ccc(F)cc1F` it was 118%; in that of `COc1cccc(-n2nnc(-c3nc(-c4ccccc4F)no3)c2C)c1`, 84%; in that of `CCCn1ccc2c(OCC(=O)Nc3ccccc3C(=O)OCC)cccc2c1=O`, 94%.
Take `Cc1ccccc1CNC(=O)c1ccc(CS(=O)Cc2ccc(Cl)cc2)o1` (configuration not stated): the survival is 79%.
In the case of `N#Cc1nc(/C=C/c2ccc(F)cc2)oc1N1CCN(c2ccccc2)CC1` it was 73%; in that of `COc1ccc(CCNC(=O)CCCn2c(=O)c3cccn3c3ccccc32)cc1OC`, 61%.
Next, `CCc1ccccc1NC(=O)CC(c1ccc(F)cc1)N1Cc2ccccc2C1=O` (configuration not stated): 117%; `O=C(c1cn(CCOc2ccccc2F)c2ccccc12)C1CCCCC1`: -2% (active); `CCCn1c2ccccc2c2cnn(CC(=O)NCCCN(Cc3ccccc3)C(C)C)c(=O)c21`: 88%.
As to `O=C(NCc1ccccc1Cl)NCc1noc2ccccc12`, the survival was 45%.
Regarding `CCc1ccc(-c2nc3cc(NC(=O)c4cc5ccccc5cc4OC)ccc3o2)cc1`, the survival is 11% (active).
In the case of `CC1CCCCN1C(=O)CSc1c2c(nc3cc(Cl)ccc13)CCCC2` (configuration not stated) it was -6% (active); in that of `Cc1ccccc1C(=O)Nc1nnc(S(=O)(=O)N2CCCCCC2)s1`, 47% (active).
Next, `Cc1ccc(N2C(=O)[C@@H]3CSC(c4ccc(Cl)cc4)N3C2=O)cc1` (some centres not stated): 69%; `CCN1CCN(c2cc(C)c3cc(NC(=O)c4cccc(Cl)c4)ccc3n2)CC1`: 23% (active); `CCOc1ccccc1NC(=O)CSc1nc2c(oc3ccccc32)c(=O)n1-c1ccc(C)c(C)c1`: 88%.
Take `Cc1ccc(NC(=O)C(=O)NCCc2csc3nc(-c4ccccc4C)nn23)cc1Cl`: the survival was 86%.
Next, `CCc1cccc(C)c1NC(=O)CCn1c(=O)c2cccn2c2ccccc21`: 58%; `CCCNC(=O)N(C)c1ncnnc1NC`: 98%; `COc1cc2oc(=O)c(CC(=O)NCc3ccc(OC)c(OC)c3)c(C)c2cc1Cl`: 71%.
Next, `COc1ccc2c(c1)CC(C(=O)NCCCN1CCN(c3ccccc3F)CC1)CO2` (configuration not stated): 87%; `CCc1ccccc1N(CC(=O)N1CCc2ccccc2C1)S(C)(=O)=O`: 96%; `CC(=O)Nc1ccc(Nc2c(CCC(C)C)c(C)c(C#N)c3nc4ccccc4n23)cc1`: 136%.
In the case of `CCC1CN(C(=O)N2CCC(C(=O)NCc3ccc(C)o3)CC2)c2ccccc2O1` (configuration not stated) it was 87%; in that of `O=C(CC1Sc2ccc(C(F)(F)F)cc2NC1=O)Nc1ccc(Cl)c(C(F)(F)F)c1` (configuration not stated), 22% (active); in that of `COc1nc(Nc2ccc(C)cc2)nc(NC2CCCC2)n1`, 81%.
For the molecule `O=C(Nc1ccc(F)c(Cl)c1)N1CC=C(c2c[nH]c3ccccc23)CC1`, the survival was 77%.
In the case of `CCc1cccc(NC(=O)C(Cc2ccccc2)n2cccc2)c1` (configuration not stated) it was 18% (active).
On to `Cc1ccc(N2CCN(C(=O)c3cnn(-c4ccc(F)cc4F)c3C3CCN(C(=O)OC(C)(C)C)CC3)CC2)c(C)c1`, for which the survival is 91%.
As for `COc1ccc(C)cc1NC(=O)c1cc(S(=O)(=O)N2CCC(C)CC2)ccc1F`, the survival is 98%.
In the case of `COc1cc(/C=C(\C#N)c2nc3ccccc3n2C)cc(OC)c1OC` it was 47% (active).
With `NCCS(=O)(=O)N1CCCC1`, the survival was 88%.
As to `Cn1nc(-c2ccccc2F)c2cc(C(=O)NCc3ccccc3Cl)sc21`, the survival is 56% (active).
Next, `CCCN(Cc1cc2cc(C)ccc2[nH]c1=O)C(=O)c1cccc(Cl)c1`: 73%.
Next, `COc1ccc(-c2nnc(Nc3ccc(OCC(N)=O)cc3)c3ccccc23)cc1`: 69%.
In the case of `COC(=O)c1ccc(Cn2c(SCC(=O)NCc3ccccc3)nc3ccccc32)cc1`, the survival is 102%.
On to `COc1ccc(CNC(=O)c2ccc3c(c2)CCN3S(=O)(=O)c2ccc(C)cc2)cc1`, for which the survival was 55%.
In the case of `COc1ccc(N(Cc2ccccc2)C(=O)c2nc(SC)ncc2Cl)cc1` it was 99%; in that of `COc1cc(Nc2nc(SCc3cccc(Cl)c3)nc3ccccc23)cc(OC)c1`, 37% (active); in that of `O=C(CCSc1nnc(-c2ccco2)o1)Nc1ccccc1`, 86%.
Next, `COc1ccc(OC)c(CNC(=O)c2ccc(Sc3ccc(Cl)cc3)c(NC(C)=O)c2)c1`: 83%; `COc1ccc(-c2noc(CC(=O)N(C)c3ccccc3F)n2)cc1`: 87%; `CSc1ccccc1-c1nnc(NC(=O)c2ccc3c(c2)OCCO3)o1`: 119%.
Next, `O=C(NCCCCc1ccccc1)c1nn(-c2ccccc2)nc1CO`: 58%; `COc1ccc(Cl)cc1NC(=O)c1cnc(N2CCCCC2)c2ccccc12`: 78%; `CC(C)c1ccc(OCC(=O)Nc2cc(-c3nc4ncccc4o3)ccc2Cl)cc1`: 150%.
With `Cc1nc(N2CCCC2)c2c(C(=O)Nc3ccc(C)c(Cl)c3)c(C)oc2n1`, the survival is 124%.
Next, `Cc1ccc(-n2c(SCC(=O)Nc3cccc(C)c3)nc3c(oc4ccccc43)c2=O)cc1`: 99%.
Next, `O=C(CN1C(=O)C2CCCCN2c2ccc(C(=O)N3CCCC3)cc21)NCc1cccc(Cl)c1` (configuration not stated): 68%; `CCc1ccc(CNC(=O)c2cc3cc(S(=O)(=O)N4CCCCC4)ccc3n2C)cc1`: 60%.
In the case of `COc1ccc(-n2cnc3cc(C(=O)NCCC4=CCCCC4)ccc32)cc1` it was 75%.
With `Cc1ccc(-n2ncc3c(N4CCN(C)CC4)ncnc32)cc1C`, the survival is 89%.
Next, `COc1ccc(C(=O)Nc2nccs2)cc1OC`: 79%; `CCc1ccccc1NC(=O)Cn1c(=O)nc(-c2ccccc2)c2ccccc21`: 90%.
Next, `Cc1cn2c(=O)cc(COC(=O)c3cccc(NC(=O)c4ccc(C(C)(C)C)cc4)c3)nc2s1`: 103%.
Next, `CCOC(=O)N1CCN(Cc2nc3cc(NC(=O)c4ccc([N+](=O)[O-])cc4)ccc3n2C(C)C)CC1`: 75%; `O=C(NC1CCCC1)c1ccc2c(c1)N(Cc1ccc(F)cc1)C(=O)c1ccccc1S2`: 81%; `Cc1oc2c(cc(NS(=O)(=O)c3ccc(C(C)C)cc3)c3ccccc32)c1C(=O)OCc1ccccc1`: 81%.
Consider `CCOc1cc(C2c3c(-c4ccccc4O)n[nH]c3C(=O)N2Cc2cccnc2)ccc1O` (configuration not stated), for which the survival is 93%.
Next, `COCCCNC(=O)CSc1nc2cc3c(cc2c(=O)n1CCCC(=O)NCc1ccc2c(c1)OCO2)OCO3`: 84%; `O=C(Nc1ccc(Cl)cc1)C1CCN(c2nc3ccccc3nc2C(F)(F)F)CC1`: 25% (active).
In the case of `N#C/C(=C\c1ccc(-c2ccccc2C(=O)O)o1)c1nc2ccccc2[nH]1` it was 76%.
On to `CCOc1ccccc1NC(=O)N1c2ccccc2Sc2ccccc21`, for which the survival is 55%.
Next, `Cc1ccc(NC(=O)c2cc(S(=O)(=O)NCCC3=CCCCC3)ccc2F)cc1F`: 115%; `Cc1ccc(Cl)cc1-n1nnc(-c2nsc(NC(=O)c3ccccc3Cl)n2)c1C`: 6% (active).
In the case of `CCCCN1C(=O)c2[nH]nc(-c3ccccc3O)c2C1c1cccc(OCc2ccccc2)c1` (configuration not stated) it was 18% (active).
In the case of `Cc1nonc1OCCn1nnc(N)n1` it was 95%; in that of `CC1CCCCN1CCCNC(=O)c1cc(Sc2ccc(Cl)cc2)nc2ccccc12` (configuration not stated), 94%; in that of `O=C(CCCn1c(=O)[nH]c2ccc(Br)cc2c1=O)N1CCN(c2cccc(Cl)c2)CC1`, 48% (active).
On to `O=C1CCC(=O)N1CNc1ccccc1`, for which the survival is 85%.
As for `Cc1ccc2c(c1)N(CC(=O)OCC(=O)NCc1ccccc1)C(=O)CO2`, the survival was 81%.
`Cc1nc2c3ccccc3nc(NNC(=O)CCC(=O)N3CCN(c4cccc(C(F)(F)F)c4)CC3)n2n1`: the survival is 57%.
In the case of `COc1cccc2sc(N(Cc3cccnc3)C(=O)C3CCCCC3)nc12` it was 86%; in that of `O=C(Nc1cc(-c2nc3cc(Cl)ccc3o2)ccc1Cl)c1cc([N+](=O)[O-])ccc1N1CCOCC1`, 50%.
In the case of `CC(=O)Nc1ccc(S(=O)(=O)NC2(C(F)(F)F)C(=O)Nc3c2c(=O)[nH]c(=O)n3-c2ccc(C)c(C)c2)cc1` (configuration not stated) it was 81%.
`O=c1oc2ccccc2n1CCCOc1ccccc1Cl`: the survival is 3% (active).
In the case of `CCOc1ccc(-c2cc(C(=O)NCc3ccccc3)c3c(-c4ccc(CC)cc4)[nH]nc3n2)cc1` it was 47% (active); in that of `COc1cccc(C(=O)Nc2ccc(-c3nc4ccc(C)cc4s3)cc2)c1OC`, 49%.
In the case of `c1ccc(Cn2nnnc2C(c2ccccc2)N2CCN(Cc3ccncc3)CC2)cc1` (configuration not stated) it was 78%; in that of `Cc1ccc(OCCCCn2c(CCNC(=O)C(C)(C)C)nc3ccccc32)cc1`, 42% (active).
Next, `Cc1c(NC(=O)c2cc(-c3ccc(O)cc3)on2)c(=O)n(-c2ccccc2)n1C`: 169%.
